The values that follow come from PubChem BioAssay (NCI).

About 83,000 compounds went through this panel and 20% of them were active in at least one assay; those are over-represented in the sample as a whole.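 Interpretation: 100, growth as untreated; towards 0, rising growth inhibition; 0, no net growth; 0 to -100, cell death. Compounds scoring below 10 were considered active.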 A number with no mark means an inactive call. Active and inactive are the calls of the source.

Among the test systems are SR leukemia; RPMI-8226 leukemia; OVCAR-8 ovarian; OVCAR-5 ovarian; OVCAR-4 ovarian; SK-OV-3 ovarian; IGROV1 ovarian; OVCAR-3 ovarian; NCI/ADR-RES ovarian; T-47D breast; BT-549 breast; MDA-MB-435 melanoma; SW-620 colon; MCF7 breast; HCT-116 colon; KM12 colon; HCC-2998 colon; HS 578T breast.
Experiment in all cases: NCI-60 one-dose screen, 48 h (100 = growth as untreated, 0 = no growth, -100 = all killed)
Conditions in all cases: 10 µM

`COc1ccc(/C(=C/c2cc(OC)c(OC)cc2[N+](=O)[O-])C(=O)O)cc1`: the growth in the experiment with SR leukemia is 99.6%; in the experiment on RPMI-8226 leukemia, 97.3%; in the experiment on OVCAR-8 ovarian, 109%; in the experiment on OVCAR-5 ovarian, 111%; in the experiment with OVCAR-4 ovarian, 113%; in the experiment with SK-OV-3 ovarian it was 99.9%. Further, the growth is 107% with IGROV1 ovarian; 125% in the experiment on OVCAR-3 ovarian; 110% in the experiment with NCI/ADR-RES ovarian; 94.8% in the experiment with T-47D breast; 111% in the experiment on BT-549 breast; 116% with MDA-MB-435 melanoma. Further, the growth in the experiment on SW-620 colon was 105%; in the experiment with MCF7 breast, 105%; in the experiment on HCT-116 colon, 116%; in the experiment with KM12 colon, 121%.

As to `O=NN(CCCl)C(=O)NCc1ccc(-c2ccc(CNC(=O)N(CCCl)N=O)cc2)cc1`, the growth in the experiment on SR leukemia is -5.09% (active); with RPMI-8226 leukemia it was 93.5%; in the experiment with OVCAR-8 ovarian, 94%; with OVCAR-5 ovarian, 115%; in the experiment on OVCAR-4 ovarian it was 114%; in the experiment on SK-OV-3 ovarian, 95.8%. Besides, the growth is 66.6% in the experiment with IGROV1 ovarian; 115% in the experiment with OVCAR-3 ovarian; 100% in the experiment on NCI/ADR-RES ovarian; 101% in the experiment on T-47D breast; 86.6% in the experiment with BT-549 breast; 91.3% in the experiment on MDA-MB-435 melanoma. For the same compound, the growth is 89.5% in the experiment on SW-620 colon; 96.1% with MCF7 breast; 89.2% in the experiment on HCT-116 colon; 101% in the experiment with HCC-2998 colon; 98.9% in the experiment on KM12 colon.

Take `CC(=O)Nc1nc(C)c(C(=O)N/N=C/c2cccn2C)s1`: the growth is 107% in the experiment with SR leukemia; 110% in the experiment with RPMI-8226 leukemia; 101% with OVCAR-8 ovarian; 110% in the experiment with OVCAR-5 ovarian; 108% with OVCAR-4 ovarian; 141% with SK-OV-3 ovarian. Further, the growth in the experiment with IGROV1 ovarian was -1.21% (active); with OVCAR-3 ovarian, 105%; in the experiment with HS 578T breast, 72.5%; with NCI/ADR-RES ovarian it was 96%; in the experiment on T-47D breast, 121%; in the experiment with SW-620 colon, 102%. The growth is 87.5% in the experiment with MCF7 breast, 111% in the experiment on HCT-116 colon, 70.8% in the experiment with HCC-2998 colon and 105% with KM12 colon.

`O=S(=O)(NC1c2ccccc2Oc2ccccc21)c1ccccc1`: the growth was 58.3% in the experiment on SR leukemia; 94.1% in the experiment with RPMI-8226 leukemia; 88.8% in the experiment on OVCAR-8 ovarian; 101% in the experiment on OVCAR-5 ovarian; 88.6% in the experiment with OVCAR-4 ovarian; 99.6% with SK-OV-3 ovarian. For the same compound, the growth in the experiment on IGROV1 ovarian was 97.3%; in the experiment with OVCAR-3 ovarian, 97.6%; in the experiment on NCI/ADR-RES ovarian, 90.9%; with T-47D breast, 82.3%; in the experiment on BT-549 breast, 91.6%; in the experiment on MDA-MB-435 melanoma, 107%. For the same compound, the growth is 97% in the experiment with SW-620 colon; 91.5% in the experiment with MCF7 breast; 84.9% with HCT-116 colon; 103% in the experiment with HCC-2998 colon; 104% with KM12 colon.

As to `COc1ccc2nc(-c3ccccc3)cc(C(C)=O)c2c1`, the growth in the experiment on SR leukemia was 81.6%; with RPMI-8226 leukemia, 94.5%; with OVCAR-8 ovarian, 97.3%; with OVCAR-5 ovarian, 92.4%; with OVCAR-4 ovarian, 103%; in the experiment with SK-OV-3 ovarian, 107%. Besides, the growth in the experiment with IGROV1 ovarian was 86.2%; in the experiment on OVCAR-3 ovarian, 115%; in the experiment on NCI/ADR-RES ovarian it was 90.1%; in the experiment on T-47D breast, 69.5%; in the experiment with BT-549 breast, 93.6%; in the experiment with MDA-MB-435 melanoma, 98%. Moreover, the growth in the experiment with SW-620 colon is 99.9%; with MCF7 breast, 72.6%; in the experiment on HCT-116 colon it was 91.2%; in the experiment on HCC-2998 colon, 107%; in the experiment with KM12 colon, 103%.

Consider `CCCc1ccnc(NS(=O)(=O)c2ccc(N)cc2)n1`, for which the growth in the experiment with SR leukemia is 72.2%; in the experiment on RPMI-8226 leukemia, 41.4%; in the experiment with OVCAR-8 ovarian, 75.2%; in the experiment on OVCAR-5 ovarian, 117%; with OVCAR-4 ovarian, 54.7%; with SK-OV-3 ovarian, 95.9%. Moreover, the growth is 96.4% with IGROV1 ovarian; 73.5% in the experiment on OVCAR-3 ovarian; 82% in the experiment with HS 578T breast; 112% in the experiment with NCI/ADR-RES ovarian; 64% with T-47D breast; 77.9% in the experiment with MDA-MB-435 melanoma. Also, the growth in the experiment with SW-620 colon was 99.5%; in the experiment on MCF7 breast, 49.2%; with HCT-116 colon, 66.1%; in the experiment with KM12 colon, 74.9%.

Take `Nc1cc(O)cc(O)c1`: the growth in the experiment on SR leukemia is 91.7%; with RPMI-8226 leukemia, 109%; in the experiment with OVCAR-8 ovarian, 104%; in the experiment with OVCAR-5 ovarian it was 89.6%; with OVCAR-4 ovarian it was 94.1%; in the experiment with SK-OV-3 ovarian, 99.3%. For the same compound, the growth was 100% with IGROV1 ovarian; 108% in the experiment on OVCAR-3 ovarian; 99.7% in the experiment with NCI/ADR-RES ovarian; 89% in the experiment on T-47D breast; 105% in the experiment with BT-549 breast; 106% in the experiment on MDA-MB-435 melanoma. Further, the growth in the experiment with SW-620 colon is 107%; in the experiment with MCF7 breast it was 98.3%; in the experiment on HCT-116 colon it was 95.8%; in the experiment with HCC-2998 colon it was 98.5%; in the experiment with KM12 colon, 99.7%.

As to `CCN1CCN(c2ccc(Nc3ncnc4c3nnn4CCc3cc(OC)cc(OC)c3)cc2)CC1`, the growth with SR leukemia was 89.2%; in the experiment with RPMI-8226 leukemia it was 91.1%; in the experiment on OVCAR-8 ovarian, 87.5%; in the experiment on OVCAR-5 ovarian, 86.7%; with OVCAR-4 ovarian, 86.7%; with SK-OV-3 ovarian, 101%. In addition, the growth in the experiment on IGROV1 ovarian is 111%; in the experiment on OVCAR-3 ovarian, 99.2%; in the experiment with HS 578T breast, 88.2%; with NCI/ADR-RES ovarian it was 92.3%; in the experiment on T-47D breast, 73.3%; with MDA-MB-435 melanoma, 95.4%. Besides, the growth is 102% in the experiment with SW-620 colon; 85.8% with MCF7 breast; 77.9% with HCT-116 colon; 109% with HCC-2998 colon; 99.1% with KM12 colon.
